Assay results from the supplement of paper PMC6555819.

Tests used:
Assay in all cases: PBM binding z-score (relative to random genomic background probes); higher = stronger binding; sequences stand for … in GC…GCGATTGACAGCGTAGAATGAAGG
[1] = test system: FXR:RXRa (NR concentration 270 nM, RXRa partner concentration 90 nM)
How it was run: (§1)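 For binding z-scores, the reference was random background probes on custom Agilent 4×180K protein-binding microarrays. These arrays were incubated 1 h with ligand-free nuclear receptor dimers in PBS pH 7.4, 2% milk, 0.02% Triton X-100, 1 mM DTT, 0.2 mg/mL BSA and 0.4 mg/ml salmon testes DNA. Fluorescence was scanned after antibody detection of each partner (one per run) and regression-normalized.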

[2] = test system: LXRa:RXRa (NR concentration 270 nM, RXRa partner concentration 90 nM)
How it was run: as §1

[3] = test system: LXRa homodimer (NR concentration 270 nM)
How it was run: as §1

[4] = test system: LXRb:RXRa (NR concentration 270 nM, RXRa partner concentration 90 nM)
How it was run: as §1

[5] = test system: LXRb homodimer (NR concentration 270 nM)
How it was run: as §1

[6] = test system: PPARa:RXRa (NR concentration 270 nM, RXRa partner concentration 90 nM)
How it was run: as §1

[7] = test system: PPARg:RXRa (NR concentration 180 nM, RXRa partner concentration 90 nM)
How it was run: as §1

[8] = test system: PPARg:RXRa 270nM:90nM, anti-RXR (NR concentration 270 nM, RXRa partner concentration 90 nM)
How it was run: as §1

[9] = test system: PPARg:RXRa 30nM:10nM, anti-RXR (NR concentration 30 nM, RXRa partner concentration 10 nM)
How it was run: as §1

[10] = test system: PPARg:RXRa 90nM:30nM, anti-RXR (NR concentration 90 nM, RXRa partner concentration 30 nM)
How it was run: as §1

[11] = test system: PPARg:RXRa DBDmut IVT, anti-RXR (DBD mutation: RXRa K156A/R161A, NR concentration 270 nM, RXRa partner concentration 90 nM)
How it was run: as §1

[12] = test system: PPARg:RXRa IVT, anti-PPARg (NR concentration 270 nM, RXRa partner concentration 90 nM)
How it was run: as §1

[13] = test system: PPARg DBDmut:RXRa IVT, anti-PPARg (DBD mutation: PPARg1 K132A/R137A, NR concentration 270 nM, RXRa partner concentration 90 nM)
How it was run: as §1

[14] = test system: PPARg DBDmut IVT, anti-PPARg (DBD mutation: PPARg1 K132A/R137A, NR concentration 270 nM)
How it was run: as §1

[15] = test system: PPARg homodimer (NR concentration 180 nM)
How it was run: as §1

[16] = test system: PXR:RXRa (NR concentration 270 nM, RXRa partner concentration 90 nM)
How it was run: as §1

[17] = test system: PXR homodimer (NR concentration 270 nM)
How it was run: as §1

[18] = test system: RARa:RXR (NR concentration 270 nM, RXRa partner concentration 90 nM)
How it was run: as §1

[19] = test system: RARa homodimer (NR concentration 270 nM)
How it was run: as §1

[20] = test system: RARb:RXRa (NR concentration 270 nM, RXRa partner concentration 90 nM)
How it was run: as §1

| Sequence | PBM binding z-score [1] | PBM binding z-score [2] | PBM binding z-score [3] | PBM binding z-score [4] | PBM binding z-score [5] | PBM binding z-score [6] | PBM binding z-score [7] | PBM binding z-score [8] | PBM binding z-score [9] | PBM binding z-score [10] | PBM binding z-score [11] | PBM binding z-score [12] | PBM binding z-score [13] | PBM binding z-score [14] | PBM binding z-score [15] | PBM binding z-score [16] | PBM binding z-score [17] | PBM binding z-score [18] | PBM binding z-score [19] | PBM binding z-score [20] |
| --- | --- | --- | --- | --- | --- | --- | --- | --- | --- | --- | --- | --- | --- | --- | --- | --- | --- | --- | --- | --- |
| CCTTCCGGGTCACTCCAGGTTATAGCATCGGAGT | 4.29 | 7.37 | 1.67 | 5.1 | 0.22 | 4.38 | 4.22 | 4.36 | 1.22 | 3.15 | 3.76 | 4.8 | 0.383 | -0.795 | 1.88 | 4.83 | 0.335 | 3.65 | 0.518 | 3.77 |
| CCTACTGGGCCCTCAGGTCATTGATATCAACGTT | 0.913 | 0.734 | 0.835 | 1.2 | -0.368 | 1.5 | 0.069 | 1.15 | -0.276 | 0.433 | -0.0673 | 1.11 | -0.224 | -0.58 | 0.88 | 1.43 | 0.581 | 1.64 | 0.179 | 1.4 |
| ATCTCTAGGTAAAGATAGTTCAGTGCATGCAAAT | 0.301 | 4 | 0.693 | 0.899 | 0.443 | 0.697 | 0.357 | 0.286 | 0.0573 | 0.225 | 2.3 | 1.49 | 1.11 | 1.06 | 0.899 | 1.1 | 1.29 | 0.26 | 0.906 | 0.853 |
| CCTCGGTGGACAGAAGGTCAGAGCTGTCCGCTTT | 1.33 | 1.62 | -0.089 | 0.847 | -0.688 | 1.75 | 0.418 | 2.42 | -0.194 | 1.62 | -0.193 | 0.138 | -2.04 | -1.69 | 1.8 | 1.32 | -0.447 | 1.66 | -0.0873 | 2.56 |
| ATCTCTAGATAAGACTCAGTTCAGTGAAGAACGC | -0.0405 | -0.109 | 0.034 | -0.147 | 0.392 | -0.438 | 0.0934 | -0.337 | 0.0965 | 0.00622 | -0.453 | -0.237 | -0.428 | 1.1 | -0.287 | 0.428 | 0.883 | -0.0778 | 0.631 | -0.306 |
| TCTAGCAGGCCAGAGGGTCACTCTAGAGGTACGG | 0.795 | 0.863 | -0.632 | 1.02 | -1.09 | 2.13 | 1.45 | 2.77 | 2.29 | 2.45 | 0.721 | 0.95 | -0.508 | -0.98 | 0.476 | 1.24 | -0.322 | 2.07 | -0.492 | 2.27 |
| ACTATTAGTTGACATAGGGCAACCGATACGACGC | 0.176 | 0.333 | 0.152 | 0.7 | 0.719 | 0.537 | 1.45 | 0.934 | 0.646 | 1 | 0.444 | 0.742 | 1.27 | 1.22 | 0.811 | 0.547 | 0.504 | 0.635 | 0.879 | 1.19 |
| GCGACTGGGGCAAAGCAGGATACCATAAGGTTGG | 0.421 | -0.82 | -0.556 | -0.347 | -0.952 | 0.75 | 1.31 | 1.03 | -0.094 | 0.712 | 4.62 | 3.04 | -0.478 | -1.16 | -0.484 | -0.583 | -0.738 | -0.211 | -0.407 | 0.604 |
| TAGCCTAGGTCATGGGCCAATATACCACGCGAAC | 4.48 | 3.55 | 0.401 | 2.56 | 0.00748 | 4.3 | 4.22 | 3.93 | 1.34 | 2.91 | 1.34 | 3.16 | 0.749 | -0.176 | 1.44 | 1.86 | -0.28 | 2.92 | 0.353 | 3.77 |
| TCTAGCAGGCCAGAGGGTCACTCGAGAGGTACGG | 0.927 | 0.659 | -0.59 | 0.806 | -1.36 | 2.11 | 1.36 | 2.59 | 1.79 | 2.52 | 0.838 | 0.906 | -0.167 | -1.13 | 0.221 | 1.24 | -0.669 | 2.4 | -0.335 | 2.19 |
| GCTTACGGGTCAACGGTTATAGCATGAATAGAAT | 5.44 | 3.55 | -0.033 | 3.68 | -0.198 | 5.55 | 6.07 | 5.8 | 3.19 | 5.2 | 4.03 | 4.42 | 2.69 | 0.764 | 1.62 | 3.16 | 0.0463 | 4.02 | 0.362 | 4.08 |
| GCGACTGGGGCATGAGCAGGTTACCATAACTTAA | -0.261 | -0.325 | -0.638 | 0.484 | -1.12 | 1.1 | 1.08 | 1.11 | -0.134 | 0.437 | 3.82 | 3.4 | -0.58 | -0.475 | 0.287 | 0.134 | -0.328 | 0.416 | -0.578 | 0.781 |
| TCAGATAGGTAAATGCTAGGTGAAAGTCCGATCT | -0.114 | 0.46 | -0.0618 | 0.329 | -0.66 | 0.824 | 0.231 | 2.17 | 3.59 | 2.99 | 2.06 | 0.684 | 0.761 | 0.0198 | 0.547 | 0.13 | -0.341 | 0.568 | -0.137 | 0.156 |
| TCATATAGGTAAACAGGTGAACGTCCGTAAGTTA | 1.03 | 1.3 | 0.422 | 1.09 | -0.0806 | 2.56 | 2.7 | 3.48 | 4.2 | 3.9 | 5.34 | 5.19 | 1.47 | 1 | 1.69 | 1.09 | 0.569 | 1.4 | 1.29 | 0.977 |
| CCTTACGGGTCACTGACAGGTTATTGCATTTGGA | 5.44 | 4.13 | 0.625 | 3.78 | 0.134 | 5.14 | 4.45 | 4.46 | 1.42 | 2.91 | 3.48 | 3.61 | 0.525 | 0.563 | 2.74 | 3.89 | 0.344 | 4.51 | 0.71 | 4.04 |
